These results are taken from ChEMBL document CHEMBL3433997, “St. Jude Leishmania screening dataset” (2016).

Holding throughout (type): functional
In test [1] the target is Solute carrier family 2, facilitated glucose transporter member 1 (Homo sapiens) (UniProt P11166). Description: ST_JUDE_LEISH: Cytotoxicity at 2uM final concentration against transgenic Leishmania Mexicana promastigotes LmGLUT1 that are glucose transport deficient and complemented with the human glucose transporter GLUT1. Activity is measured by DNA content using SYBR green in vitro.

In test [2] the target is Hexose transporter 1 (Plasmodium falciparum) (UniProt O97467). In words: ST_JUDE_LEISH: Cytotoxicity at 2uM final concentration against transgenic Leishmania Mexicana promastigotes LmPfHT that are glucose transport deficient and complemented with the Plasmodium falciparum hexose transporter. Activity is measured by DNA content using SYBR green in vitro.
In test [3] the target is Glucose transporter (Leishmania mexicana) (UniProt O61059). Description: ST_JUDE_LEISH: Cytotoxicity at 2uM final concentration against transgenic Leishmania Mexicana promastigotes LmGT2 that are glucose transport deficient and complemented with the L. Mexicana glucose transporter 2. Activity is measured by DNA content using SYBR green in vitro.

Sequence of Solute carrier family 2, facilitated glucose transporter member 1 (Homo sapiens) (P11166 whole entry): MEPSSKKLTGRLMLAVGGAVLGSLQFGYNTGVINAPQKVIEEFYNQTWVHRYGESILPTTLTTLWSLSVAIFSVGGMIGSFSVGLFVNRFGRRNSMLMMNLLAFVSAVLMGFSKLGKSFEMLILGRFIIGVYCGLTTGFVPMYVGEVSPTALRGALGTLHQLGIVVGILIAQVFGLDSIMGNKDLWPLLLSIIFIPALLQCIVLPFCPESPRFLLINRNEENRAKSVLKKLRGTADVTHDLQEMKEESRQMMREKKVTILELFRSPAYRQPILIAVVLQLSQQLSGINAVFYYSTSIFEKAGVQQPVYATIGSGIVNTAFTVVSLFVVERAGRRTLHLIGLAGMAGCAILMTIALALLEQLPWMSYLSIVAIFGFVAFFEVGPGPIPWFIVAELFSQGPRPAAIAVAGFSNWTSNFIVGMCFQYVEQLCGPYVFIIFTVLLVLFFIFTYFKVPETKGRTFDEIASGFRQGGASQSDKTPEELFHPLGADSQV

Usually inhibition stands for the relative decrease from the control value, in per cent. With `COc1ccc(C(=O)CCC(=O)N(Cc2ccc(-c3ccc(CNCCc4ccc(S(C)(=O)=O)cc4)cn3)cc2)C2CCN(Cc3ccccc3)CC2)cc1F`, the inhibition in test [1] came out at 4.03%; in test [2], 5.85%; in test [3], 2.72%.
Consider `CN(C)CCOc1ccc(N2CCN(CCCCNC(=O)c3ccc(/C=C/c4cc(Cl)cc(Cl)c4)cc3)CC2)cc1`, for which the figures for the inhibition in test [1], in test [2] and in test [3] were -0.63%, 0.08% and -0.38%, respectively.
Take `CCCCCCCc1ccc(-c2c(C)[nH]c(C)c(Cl)c2=O)cn1`: the inhibition in test [1] came out at 0.84%; in test [2], 1.55%; in test [3] it was 0.07%.
Consider `CCCC(C(CC1CCC(C)CC1)C(=O)NC(CCCNc1ncccn1)C(=O)Nc1nccs1)N(O)C=O` (configuration not stated), for which the inhibition was 3.88% in test [1], 3.89% in test [2] and 5.63% in test [3].
With `Cc1cnc2ccc(NS(=O)(=O)c3ccc4c(Cl)cccc4c3)cc2c1N1CCNCC1`, the inhibition in test [1] amounted to 1.16%; in test [2], 1.37%; in test [3], 1.37%.
As to `c1nc2nc3c(c(Nc4ccc5c(c4)CCC5)n2n1)CCC3`, the inhibition in test [1] is 3.23%; in test [2], -0.85%; in test [3], 1.24%.
As to `Oc1cccc(Nc2nc(NCc3ccco3)c3ccccc3n2)c1`, the inhibition was 19.6% in test [1], 12.2% in test [2] and 4.1% in test [3].
Consider `O=C(Nc1ccc2ccccc2c1)N1CCC(NCc2cccc([N+](=O)[O-])c2)CC1`, for which the inhibition amounted to 2.09% in test [1], 1.61% in test [2] and 0.78% in test [3].
`c1cc2[nH]c(CCCCCc3nc4cc(C5=N[C@@H]6CCCC[C@@H]6N5)ccc4[nH]3)nc2cc1C1=N[C@@H]2CCCC[C@@H]2N1`: the values for the inhibition in test [1], in test [2] and in test [3] were 3.32%, 2.96% and 1.81%, respectively.
With `COc1cc(C)ccc1N1CCN(CCCCNC(=O)c2ccc(NC(=O)c3ccc(Cl)cc3)cc2)CC1`, the values for the inhibition in test [1], in test [2] and in test [3] were 6.85%, 6.83% and 6.92%, respectively.
For the compound `COc1cc(C2CCCCC2)c(OC)cc1CC1c2cc(O)c(Cl)cc2CCN1C` (configuration not stated), the inhibition was 3.83% in test [1], -0.22% in test [2] and 12.9% in test [3].
`COc1ccc(CNCCc2cccs2)cc1-c1ccc(S(=O)(=O)NCCN2CCCC2)s1`: the values for the inhibition in test [1], in test [2] and in test [3] were 4.99%, 5.45% and 4.66%, respectively.
In the case of `O=C(Nc1ccc(Oc2cccnc2)cc1)C1CCN(Cc2cc(Cl)ccc2O)CC1`, the figures for the inhibition in test [1], in test [2] and in test [3] were 2.3%, 4.55% and 1.47%, respectively.
On the same counts, the results for `Cc1cc(-c2cccc(CNC3CCN(C)CC3)c2)ccc1S(=O)(=O)NCc1ccccc1` are 4.02%, 3.65% and 4.62%.
Turning to `O=C(Nc1cccc(-c2cc(-c3c(Cl)cccc3Cl)no2)c1)c1cncc(-c2cccs2)c1`, the inhibition in test [1] was determined as 16%; in test [2], 11.1%; in test [3], 10.8%.
Regarding `CC(=O)Nc1nnc(SCc2c(C)cc(C(C)(C)C)cc2C)s1`, the values for the inhibition in test [1], in test [2] and in test [3] were 0.82%, -2.97% and 1.06%, respectively.
On the same counts, the results for `COc1ccc2nccc([C@@H](O)CN3CCC(NC(=O)/C=C/c4ccc(Cl)c(C(F)(F)F)c4)CC3)c2c1` are 5%, 4.74% and -1.23%.
As for `Cc1cccc2nc(-c3ccc(-c4ccc(NC(=O)NC5CC5c5ccccc5)cc4)cc3)[nH]c12` (configuration not stated), the inhibition is 0.9% in test [1], -1.52% in test [2] and 4.78% in test [3].
On to `Cc1cc(C(=O)NC2CCN(CC3(c4ccccc4)CCCCC3)CC2)on1`, for which the results for the inhibition in test [1], in test [2] and in test [3] were 1.62%, 0.59% and -0.45%, respectively.
In the case of `CN1CCC(N(Cc2ccc(-c3ccc(C(F)(F)F)cc3)cc2)C(=O)Cn2cc(Cc3cnn(C)c3)c(=O)nc2SCc2cccc(F)c2F)CC1`, the results for the inhibition in test [1], in test [2] and in test [3] were 2.43%, 2.37% and 2.81%, respectively.
Regarding `O=C(Nc1cccc(-c2nn3ccccc3c2-c2ccnc(Nc3cccc(F)c3)n2)c1)c1c(F)ccc(F)c1F`, the values for the inhibition in test [1], in test [2] and in test [3] were 6.01%, 9.13% and 5.56%, respectively.
On the same counts, the results for `Cc1ccc(O)cc1Nc1ccnc2ccc(C(C)(C)C)cc12` are -2.04%, -2.63% and -2.07%.
On the same counts, the results for `Oc1ccc(CCNc2nc(NCc3ccccc3-c3ccc(C(F)(F)F)cc3)nc(N3CCNCC3)n2)cc1` are 1.66%, -2.19% and 1.94%.
On the same counts, the results for `Cc1ccc(NC(=O)C2CCC2)cc1-c1ccc(C(=O)NCC2CC2)cc1` are 1.36%, 0.51% and 0.3%.
As to `O=C(Nc1cccc(Cl)c1N1CCOCC1)C(Cl)(Cl)Cl`, the inhibition in test [1] was 1.32%; in test [2], 0.42%; in test [3], 1.03%.
In the case of `Cc1ccc(F)c(OCC2CCN(c3ccc(C(=O)NC4CC4)cn3)CC2)c1`, the values for the inhibition in test [1], in test [2] and in test [3] were 3.7%, 2.89% and -1.65%, respectively.
`O=C(/C=C/c1ccccc1Cl)NC1CCC(CN2CCC(c3c[nH]c4ccncc34)CC2)CC1` (configuration not stated): the inhibition is -0.19% in test [1], 0.35% in test [2] and 1.34% in test [3].
Take `COc1cccc(CNC[C@@H](O)[C@H](Cc2ccccc2)NC(=O)c2cc(OC(C)C)cc(N3CCCCS3(=O)=O)c2)c1`: the inhibition in test [1] was 0.5%; in test [2], -0.88%; in test [3], -0.67%.
On to `CCCCNc1c(C(=O)OCC)c(C)nc2c1[nH]c1ccccc12`, for which the inhibition is 3.19% in test [1], 4.14% in test [2] and -0.65% in test [3].
On the same counts, the results for `CCC(CO)NCC(O)Cn1c2ccc(Cl)cc2c2cc(Cl)ccc21` (configuration not stated) are 4.65%, 5.96% and 2.18%.
As for `CC(=O)Nc1ccc2[nH]cc(C3CCN(CC4CCN(C(=O)/C=C/c5ccc(Cl)c(Cl)c5)CC4)CC3)c2n1`, the inhibition in test [1] is 3.09%; in test [2], 0.87%; in test [3], -1.1%.
Take `CS(=O)(=O)c1ccc2nc(NC(=O)c3csnn3)sc2c1`: the values for the inhibition in test [1], in test [2] and in test [3] were 3.22%, 3.89% and 4.47%, respectively.
For `c1ccc(CCNCc2ccc(-c3cccc(-c4nc5ccccc5[nH]4)c3)cc2)nc1`, the inhibition came to 3.95% in test [1], 3.7% in test [2] and 3.79% in test [3].
On the same counts, the results for `Cc1nc2ccccn2c1C1(O)C(=O)Nc2c(Cl)cc(Cl)cc21` (configuration not stated) are 5.72%, 4.95% and 2.71%.
